Sampled rows, rich in hits. Any-hit rate of the full collection: about 3%.
FBA Mtb inh = Mtb fructose-bisphosphate aldolase inhibition; purified M. tuberculosis FBA, fluorescence read-out; P9WQA3; AID 588726; 2.3% of 360,000 active; inhibition, % at 1 µM;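 note: 0% = vehicle and 100% = reference inhibitor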
Target sequence (P9WQA3 whole entry, looked up): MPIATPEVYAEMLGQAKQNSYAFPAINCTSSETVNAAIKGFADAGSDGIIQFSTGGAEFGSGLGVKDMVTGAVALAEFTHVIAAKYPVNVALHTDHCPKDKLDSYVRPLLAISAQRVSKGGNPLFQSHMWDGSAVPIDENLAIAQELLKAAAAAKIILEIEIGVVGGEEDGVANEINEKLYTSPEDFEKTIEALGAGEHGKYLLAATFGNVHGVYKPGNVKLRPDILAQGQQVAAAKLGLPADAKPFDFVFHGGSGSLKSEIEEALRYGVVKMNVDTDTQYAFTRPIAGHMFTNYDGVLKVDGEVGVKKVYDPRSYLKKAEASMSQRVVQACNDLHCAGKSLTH
Rv3671c inh = inhibitors of M. tuberculosis serine protease Rv3671c. P9WHR9. inhibition, % at 5.96 µM. 0.048% of 320,000 active. AID 2606; in the data active = inhibition above about 38%;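 note: extracellular domain of Rv3671c used as enzyme; 0% = enzyme with DMSO and 100% = no enzyme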
Target sequence (P9WHR9 whole entry, looked up, the tested form may be a part): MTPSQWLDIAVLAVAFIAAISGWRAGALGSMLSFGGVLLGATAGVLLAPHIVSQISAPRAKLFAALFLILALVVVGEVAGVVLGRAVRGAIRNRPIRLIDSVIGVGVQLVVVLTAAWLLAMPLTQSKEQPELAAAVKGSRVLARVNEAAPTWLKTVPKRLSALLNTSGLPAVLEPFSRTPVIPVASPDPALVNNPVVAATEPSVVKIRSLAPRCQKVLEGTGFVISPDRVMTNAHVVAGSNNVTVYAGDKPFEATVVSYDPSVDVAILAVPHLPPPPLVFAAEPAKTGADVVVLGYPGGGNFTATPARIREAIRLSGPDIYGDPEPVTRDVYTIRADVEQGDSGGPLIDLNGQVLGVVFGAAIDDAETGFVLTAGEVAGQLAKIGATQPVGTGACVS
BioA inh = blocks M. tuberculosis BioA enzyme activity; purified M. tuberculosis BioA enzyme, plate reader; inhibition, % at 9.99 µM; 0.096% of 360,000 active; AID 602481; in the data active = inhibition above about 40%
FadD28 FP inh = M. tuberculosis FadD28 bisubstrate binding inhibition; 0.22% of 360,000 active; FadD28 bisubstrate probe binding, fluorescence polarization; AID 588549; inhibition, % at 12.5 µM; in the data active = inhibition above about 8.5%, passing the limit was not always enough
GDH-TPI counter-1 = inhibits GDH-TPI coupling enzymes, artifact for Mtb FBA screen | GDH-TPI coupled enzyme counterscreen, NADH absorbance | inhibition, % at 4.8 µM | 1.2% of 360,000 active; in the data active = inhibition above about 30%;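 note: 0% = DMSO wells and 100% = wells lacking the enzyme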
Mtb FBA confirm = Mtb FBA inhibition, confirmed; shares compounds with FBA Mtb inh; purified M. tuberculosis FBA, fluorescence read-out; inhibition, % at 1 µM; 78% of 5,600 active; AID 651616;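 note: 0% = vehicle wells and 100% = reference inhibitor wells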
GDH-TPI counter-2 = counter-screen for M. tuberculosis FBA inhibitors: GDH-TPI coupled enzyme inhibition; shares compounds with FBA Mtb inh; GDH-TPI coupled enzyme counterscreen, fluorescence; inhibition, % at 1 µM; 81% of 5,600 active; AID 652141; in the data active = inhibition above about 10%
GDH-TPI DR = counter-screen for M. tuberculosis FBA inhibitors: GDH-TPI dose response; shares compounds with FBA Mtb inh; GDH-TPI coupled enzyme assay, fluorescence, artifact counterscreen; IC50, µM; 79% of 170 active; AID 652145; call rule not given here
The depositor's hits bear a star; · = not tested or not shown; + = active, no number. Cut-off read from the data, not from the text of the source, unless noted: active = inhibition above about 27%; inactive = the rest.

SMILES | FBA Mtb inh | Rv3671c inh | BioA inh | FadD28 FP inh | GDH-TPI counter-1 | Mtb FBA confirm | GDH-TPI counter-2 | others
COc1ccc(C(=O)NCCNc2nc3ccc(C)cc3cc2C#N)cc1OC | 34.7* | -1.2 | -3.1 | -0.4 | -1.4 | + | 157.5*
N#Cc1c(N)n(-c2cccc(O)c2)c2nc3ccccc3nc12 | 83.7* | -2.0 | -1.5 | -1.3 | 20.2 | + | +
CO[C@H]1CN(C)C(=O)c2ccc(NC(=O)C3CCCCC3)cc2OC[C@@H](C)N(C)C[C@H]1C | · | · | 0.1 | · | · | · | ·
CCCc1cc(=O)oc2cc(C)cc(OCC(=O)Nc3cccnc3)c12 | 82.1* | -26.9 | -1.0 | -2.0 | 11.3 | 7.5 | 0.4
CC1=CC(c2ccccc2)n2nc(NC(=O)CCC(=O)O)nc2N1 (stereo unspecified) | 80.9* | -4.3 | -3.5 | 0.4 | 27.5 | -3.6 | -5.2
COc1ccc(NC(=O)N(C)C[C@@H]2OCc3ccccc3-c3ccccc3C(=O)N([C@H](C)CO)C[C@@H]2C)cc1 | · | · | 1.1 | · | · | · | ·
C[C@H]1CN([C@@H](C)CO)C(=O)c2cccc(NC(=O)C3CCCCC3)c2O[C@@H]1CN(C)CC1CC1 | · | · | -0.6 | · | · | · | ·
COc1cccc(C2C(C#N)=C(C)NC3=C2C(=O)CC(C)(C)C3)c1 (stereo unspecified) | 93.4* | -3.1 | · | -6.0 | 7.0 | + | 183.2*
COc1ccc2oc(C(=O)OCC(=O)NC3CC3)c(C)c2c1 | 44.0* | 3.6 | -1.2 | -3.5 | 3.9 | + | +
COc1ccc(CN(C)C[C@H]2Oc3c(NS(=O)(=O)c4ccc(OC)cc4)cccc3C(=O)N([C@H](C)CO)C[C@H]2C)cc1 | · | · | 3.8 | · | · | · | ·
CN1CCN(C(=O)C[C@H]2C[C@@H]3c4cc(NC(=O)Cc5ccncc5)ccc4O[C@@H]3[C@@H](CO)O2)CC1 | · | · | 0.8 | · | · | · | ·
Cc1noc(NS(=O)(=O)c2ccc(NC(=O)c3ccc(OC(C)C)cc3)cc2)c1C | -3.4 | 0.1 | · | 2.4 | -1.9 | · | ·
O=C(O)/C=C\C(=O)Nc1ccccc1C(=O)NCc1ccccc1 | 52.4* | -1.4 | -0.8 | -1.6 | 10.4 | -5.4 | -3.1
CC(C)c1cc(NCCCN2CCOCC2)n2c(nc3ccccc32)c1C#N | 51.2* | -14.1 | 1.0 | -0.5 | 6.1 | 169.1* | 128.8*
C[C@H]1CCCCO[C@H](CN(C)C(=O)c2ccncc2)[C@@H](C)CN([C@@H](C)CO)C(=O)c2cc(NS(=O)(=O)c3cccs3)ccc2O1 | · | · | -1.6 | · | · | · | ·
C[C@H]1CCCCO[C@@H](CN(C)S(=O)(=O)c2cccs2)[C@@H](C)CN([C@@H](C)CO)C(=O)c2cc(NC(=O)Nc3ccc(F)cc3)ccc2O1 | · | · | -3.7 | · | · | · | ·
CCCC[n+]1ccn(-c2nc3ccccc3nc2[N-]S(=O)(=O)c2ccc(C)cc2)c1 | 19.3 | -0.7 | 0.1 | 1.3 | 17.2 | · | ·
C[C@@H]1CN([C@@H](C)CO)C(=O)c2cc(NC(=O)CCC(F)(F)F)ccc2O[C@@H]1CN(C)C | · | · | 2.7 | · | · | · | ·
Cc1ccc(C)n1-c1sc2c(c1C(=O)O)CCCC2 | -0.8 | 3.9 | · | 4.2 | -2.3 | · | ·
O=c1[nH]c2cc3c(cc2cc1CN(CCCO)Cc1nnnn1Cc1ccc(F)cc1)OCO3 | 35.9* | 0.5 | -0.9 | -1.7 | 24.4 | 35.4* | 29.8*
CC1(C)Oc2ccc3ccc(=O)oc3c2C(N2CCCCC2)C1O (stereo unspecified) | 6.2 | -8.6 | 1.2 | -2.0 | -2.8 | · | ·
O=S(=O)(Nc1ccc(-c2nc3ccccc3o2)cc1)c1ccccc1 | 86.6* | -17.6 | 2.7 | -1.2 | 42.7* | 130.5* | 110.0*
CCOc1ccc(Cn2c3ccc(OC)cc3c3nc4ccccc4nc32)cc1 | -3.5 | -2.5 | 8.1 | -3.5 | -4.2 | · | ·
Cc1cc(=O)oc2cc(OC(=O)c3ccccc3)ccc12 | 74.9* | 3.3 | 0.7 | -4.4 | 3.9 | + | +
CCCCNC(=O)c1cn(CC)c2cc(N3CCN(C)CC3)c(F)cc2c1=O | 22.4 | -6.5 | 2.1 | 1.0 | 8.9 | · | ·
SMILES | FBA Mtb inh | Rv3671c inh | BioA inh | FadD28 FP inh | GDH-TPI counter-1 | Mtb FBA confirm | GDH-TPI counter-2 | others
C[C@H](CO)N1C[C@H](C)[C@H](CN(C)C(=O)Nc2ccc(C(F)(F)F)cc2)Oc2ccc(NC(=O)Nc3ccc(F)cc3)cc2C1=O | · | · | -1.5 | · | · | · | ·
N=c1c(S(=O)(=O)c2ccccc2)cc2c(=O)n3ccccc3nc2n1CC1CCCO1 (stereo unspecified) | 68.8* | 7.8 | -4.4 | 1.5 | 15.7 | + | +
CN1CC=C2C(C#N)=C(N)C(C#N)(C#N)C(c3ccncc3)C2C1 (stereo unspecified) | 19.8 | 5.7 | 0.4 | -0.2 | 6.6 | · | ·
C[C@@H]1CN([C@@H](C)CO)C(=O)c2c(c3ccccc3n2C)-c2ccccc2CO[C@@H]1CN(C)S(=O)(=O)c1ccccc1C#N | · | · | -0.7 | · | · | · | ·
N#C/C(=C\c1cccnc1)c1ccccn1 | 37.3* | -0.9 | -0.4 | · | 4.3 | 45.5* | 41.4*
C/C=C(/C)C(=O)O[C@@H]1[C@H](OC(C)=O)c2c(ccc3ccc(=O)oc23)OC1(C)C | 31.6* | -3.4 | -2.4 | -1.7 | 31.8* | 114.8* | 87.5*
CCN1CCN(CCCNC(=O)c2cc3c(=O)[nH]c4ccccc4c3s2)CC1 | 89.0* | -4.3 | 1.6 | -0.4 | 6.9 | 6.2 | -1.3
c1ccc2c(c1)OCC(C1=NCCN1)O2 (stereo unspecified) | 1.5 | 0.0 | -0.3 | -0.4 | 3.6 | · | ·
CCc1cc(=O)oc2c(C)c(OCC(=O)N3CCC[C@@H]3C(=O)O)ccc12 | 58.4* | 0.7 | -0.7 | -0.1 | 8.3 | 10.7 | 5.7 | GDH-TPI DR=2.97*
N#C/C(=N\Nc1ccc(Cl)c(Cl)c1)C(=O)C1CC1 | 65.7* | 8.6 | 3.1 | 2.5 | 18.4 | 0.8 | -2.7
CCCN(C)C[C@H]1Oc2ncc(C#CCN(C)C)cc2C(=O)N([C@@H](C)CO)C[C@H]1C | · | · | -2.9 | · | · | · | ·
CCc1c(C)c(C#N)c2nc3ccccc3n2c1NCC1CCCO1 (stereo unspecified) | 6.0 | 2.9 | 4.9 | -1.4 | 7.7 | · | ·
O=C(Oc1ccc2c3c(c(=O)oc2c1)CCCC3)c1cccs1 | 81.6* | -7.3 | · | -2.3 | 6.6 | + | +
C[C@@H]1CN([C@H](C)CO)S(=O)(=O)c2ccc(C#Cc3ccc(F)cc3)cc2O[C@@H]1CN(C)C(=O)c1ccccn1 | · | · | -0.2 | · | · | · | ·
CCCCn1nc2cc(C(=O)NC3CCCc4ccccc43)ccc2c1OCC (stereo unspecified) | 36.4* | 0.7 | -0.2 | -2.3 | 3.1 | 184.0* | 131.6*
Cc1cc(=O)oc2cc(OCC(=O)N3CCN(c4ccc(F)cc4)CC3)ccc12 | 6.5 | -8.8 | 2.3 | -0.9 | 20.5 | · | ·
NC(N)=N/N=C/c1ccc(N(c2ccccc2)c2ccccc2)cc1 | 104.5* | 18.4 | -1.8 | 1.0 | 8.1 | 70.9* | 48.7*
CCOC(=O)CCc1c(C)c2ccc(OC(C)C(=O)OCC)c(C)c2oc1=O (stereo unspecified) | 51.2* | -9.4 | 1.0 | -1.5 | 20.6 | 54.6* | 44.2*
C[C@@H]1CN([C@@H](C)CO)C(=O)c2cc(C#Cc3cccc(F)c3)cnc2O[C@@H]1CN(C)C(=O)C1CCOCC1 | · | · | 2.3 | · | · | · | ·
COc1cc(NC(=O)CCC(=O)Nc2ccc3nc(N4CCOCC4)cc(C)c3c2)cc(OC)c1OC | 106.2* | -6.8 | 0.9 | -0.1 | 23.6 | 40.1* | 30.5*
